Screens from PubChem BioAssay.
IP6K1 inh – inhibitors of human IP6K1. Q92551. IP6K1 kinase, ADP-Glo luminescence, 2 h; active compounds read low. activity change, % (series mostly up to about 58 µM). hit rate 0.81% among 140,000; in the data active = activity change below about -25%; note: % is set by controls: 0 for no effect and ±100 for the full control effect
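ADP-Glo luminescence measures ADP made by human IP6K1 during a 2 h RT reaction with ATP/IP6 (mix at 1.3 mM/130 uM); top library doses 57.5 and 19.1 uM final.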
KDM5B inhibitor – KDM5B demethylase inhibition. Q9UGL1. KDM5B demethylase, FDH-coupled NADH fluorescence (FDH is formaldehyde dehydrogenase). Potency, µM (highest dose often 57.7 µM), most hits filed as inhibitors. hit rate 2.6% among 220,000; note: potency is the fitted concentration of half-maximal effect; 0% is about no effect; nearly all actives have a fitted effect of over 70% in size
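qHTS format, multiple compound concentrations. Buffer 50 mM HEPES pH 7.5/0.01% Tween-20; 200 nM KDM5BΔAP final; 10 min compound preincubation; substrate-mix levels 12.5 µM peptide, 25 µM α-KG, 0.25 mM NAD⁺; 30 min RT; ΔRFU.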
IP6K1 conf – human IP6K1 inhibition, confirmatory; recombinant IP6K1 kinase, ADP-Glo luminescence, 2 h; Potency, µM (top dose mostly 49 µM), inactives show at the highest dose activity change, negative = inhibition, actives largely listed as inhibitors; shares compounds with IP6K1 inh; hit rate 13% among 1,200; AID 1645852; note: potency is the fitted concentration of half-maximal effect; % is set by controls: 0 for no effect and ±100 for the full control effect; nearly all actives have a fitted effect of over 65% in size
* marks the source's active call; other numbers are inactive results. Only some compounds are listed: those with a hit (about 2.8% of all), similar ones and a draw of the others. Unless noted, calls come from the whole dose curve; as a rule, active = well fitted inhibition curve with a large enough effect; inconclusive = small, poorly fitted or top-dose-only effect; inactive = no such curve, though single readings can be large or run the other way.

Screening CC(C)CCC1=NC2(CCN(C(=O)CCN3CCCCC3=O)CC2)C(=O)N1 returned IP6K1 inh -34.6*, KDM5B inhibitor inactive and IP6K1 conf -13.8%.
O=C(NC1CCCCC1)c1ccc2nnc(CC3CC3)n2c1 was read as IP6K1 inh 0.5.
O=C(C1CCCN(Cc2cccc(-c3ccsc3)c2)C1)N1CCN(c2ncccn2)CC1 (configuration not stated) was read as IP6K1 inh 4.6.
For CC1CCCCN1Cc1nnc2cc(-c3nc(-c4ccccc4)no3)ccn12 (configuration not stated) the results were IP6K1 inh 16.1 and KDM5B inhibitor inconclusive.
Cn1cc(-c2ccc3nnc(C(F)(F)c4ccc5ncccc5c4)n3n2)cn1 was read as IP6K1 inh 1.0 and IP6K1 conf -19.3%.
For Cc1ccc(CN2C(=O)NC3(CCCN(C(=O)c4ccc(F)c(Cl)c4)C3)C2=O)cc1 (configuration not stated) the results were IP6K1 inh 4.4 and KDM5B inhibitor inactive.
Cc1ccccc1CNC(=O)c1cnc2sc(N3CCOCC3)nn2c1=O was read as IP6K1 inh -99.7*, KDM5B inhibitor inconclusive and IP6K1 conf -14.9%.
`CN(CC(=O)N(Cc1ccc(C2CCCCC2)cc1)c1ccc(C(=O)O)cc1)S(=O)(=O)c1c(F)c(F)c(F)c(F)c1F` gave IP6K1 inh 7.4.
Screening COc1ccccc1CC(=O)NCCn1ccn2nc(-c3ccc(C)c(C)c3)cc2c1=O returned IP6K1 inh -16.6 and KDM5B inhibitor inconclusive.
For COC(=O)c1c(NC(C)=O)c2cc(NC3CCCC(C)(C)C3)cnc2n1CC1CCCO1 (configuration not stated) the results were IP6K1 inh 0.9 and KDM5B inhibitor inconclusive.
For CN1CCN(c2cc(=O)c3ccnc(N4CCOCC4)c3o2)CC1 the results were IP6K1 inh -16.4 and KDM5B inhibitor inactive.
For Cc1ccc(CNC(=O)c2c(Nc3ccccc3C)sc(C(=O)c3ccc(F)cc3)c2N)cc1 the results were IP6K1 inh -25.6*, KDM5B inhibitor inconclusive and IP6K1 conf 1.5%.
For COc1ccc(C(=O)N2CCC(C(=O)N3CCC(c4nc5ncccc5[nH]4)CC3)CC2)cc1 the results were IP6K1 inh 13.8.
`O=C(NCc1cccs1)C1CCCCN1Cc1ccc(-c2cccs2)cc1` (configuration not stated) gave IP6K1 inh -1.0.
CCC1CN(c2ccc(-c3nc(-c4ccc(OC)cc4)no3)cn2)CCN1C (configuration not stated) was read as IP6K1 inh -0.2 and KDM5B inhibitor inconclusive.
COc1ccccc1CC(=O)N1CC[C@@H](NC(=O)c2cnccn2)[C@H](O)C1 was read as IP6K1 inh -30.9*, KDM5B inhibitor inconclusive and IP6K1 conf 6.3%.
For O=C(Nc1ccc(Cl)cc1)N1CCC(CN2CCCC2)CC1 the results were IP6K1 inh 24.9 and KDM5B inhibitor inconclusive.
For COc1cccc(C2c3c(oc4ccc(C)cc4c3=O)C(=O)N2CCCN2CCOCC2)c1OC (configuration not stated) the results were IP6K1 inh -25.1*, KDM5B inhibitor inactive and IP6K1 conf -2.1%.
For CCCNC(=O)C1CC(=O)N(c2n[nH]c3cccc(F)c23)C1 (configuration not stated) the results were IP6K1 inh -12.9 and KDM5B inhibitor inactive.
`CCCN1CCCCC12Cc1ccccc1CN(C(C)=O)C2` (configuration not stated) gave IP6K1 inh -4.2 and KDM5B inhibitor inconclusive.
For Cn1c(=O)c2c(n3c4ccccc4nc13)NC(=O)CC2c1ccccc1F (configuration not stated) the results were IP6K1 inh -28.0*, KDM5B inhibitor inconclusive and IP6K1 conf -19.6%.
For Cc1ccc(C(=O)N2CCN(c3nccc(Nc4ccccc4F)n3)CC2)cc1 the results were IP6K1 inh 17.1.
For COc1ccccc1-c1nccc2c(=O)cc(C3=CCOCC3)oc12 the results were IP6K1 inh -9.1 and KDM5B inhibitor inconclusive.
Screening Cc1ccc(S(=O)(=O)c2cnc(SCC(=O)Nc3ccc4c(c3)OCCO4)[nH]c2=O)cc1C returned IP6K1 inh -25.2*, KDM5B inhibitor inactive and IP6K1 conf inconclusive.
`O=C(Nc1ccc2oc(-c3cccnc3)nc2c1)c1ccccc1F` gave IP6K1 inh -29.5*, KDM5B inhibitor inconclusive and IP6K1 conf inconclusive.
`Cn1ncc2c(C(=O)N3CCCCC3)cc(-c3cccc(F)c3)nc21` gave IP6K1 inh 21.2.
Screening O=C(N[C@H]1[C@H](O)[C@H](O)C[C@@H]1c1ccc(N2CCOCC2)nc1)c1nc2ccccc2s1 returned IP6K1 inh 8.3 and KDM5B inhibitor inactive.
`Cc1cnc(C(=O)Nc2cc(Cl)c(NC(=O)c3ccc(S(C)(=O)=O)cc3)c(Cl)c2)cn1` gave KDM5B inhibitor inactive.
`Cc1ccc(OCc2ccc(-c3nc(C#N)c(N4CCN(c5cccc(Cl)c5)CC4)o3)o2)cc1` gave IP6K1 inh -34.0*, KDM5B inhibitor inactive and IP6K1 conf -2.5%.
For CCOC(=O)c1ccc(Oc2c(C(F)(F)F)oc3cc(OC(=O)c4ccc(F)cc4)ccc3c2=O)cc1 the results were KDM5B inhibitor inactive.
Screening O=C1c2ccccc2-[n+]2ccc3c([nH]c4ccccc43)c21 returned IP6K1 conf -24.4%.
COc1ccc(OCC(O)CN2CCN(c3ncccn3)CC2)cc1 (configuration not stated) was read as KDM5B inhibitor inactive.
Screening CCc1noc(-c2cccn3c(CNC(=O)c4cc(C)cc(C)c4)nnc23)n1 returned IP6K1 inh -1.1 and KDM5B inhibitor inconclusive.
For O=C(NCc1ccnc2[nH]ccc12)c1ccccc1F the results were IP6K1 inh 1.2 and KDM5B inhibitor inconclusive.
CN1C[C@H](NCc2ccc(F)cc2)CCC[C@@H](C(=O)NC2CC2)CC1=O was read as IP6K1 inh -25.8*, KDM5B inhibitor inactive and IP6K1 conf inconclusive.
Screening CC(=O)c1c(C)cc(C)c(COC(=O)c2ccccn2)c1C returned KDM5B inhibitor inactive.
For O=C(Cn1c(=O)oc2cc(Cl)ccc21)Nc1cccc(C(F)(F)F)c1 the results were IP6K1 inh -28.4*, KDM5B inhibitor inactive and IP6K1 conf 28.0%.
O=C(O)c1cccc(-c2cc(C(F)(F)F)ccc2Cl)c1 was read as IP6K1 inh -21.0 and KDM5B inhibitor inactive.
For Cc1cccc(NC(=O)C2Cc3ccc(C)cc3S2)c1 (configuration not stated) the results were KDM5B inhibitor inactive.
Cc1ccc(-c2cc3c(=O)n(CCNC(=O)c4cccnc4)ccn3n2)c(C)c1 was read as IP6K1 inh -6.8 and KDM5B inhibitor inactive.
For COc1cccc(NC(=O)CSc2nnc3scc(-c4ccc(Cl)cc4)n23)c1 the results were IP6K1 inh -36.9*, KDM5B inhibitor inactive and IP6K1 conf 46.6%.
`Cc1ccc(CN2CCNC(=O)C2CC(=O)N(CC(C)C)CC(C)C)cc1` (configuration not stated) gave IP6K1 inh -7.2 and KDM5B inhibitor inconclusive.
`Cc1cc(C)cc(-c2ccc(CN3CCCC3C(=O)NC3CC3)cc2)c1` (configuration not stated) gave IP6K1 inh -7.5.
`CC(C)c1noc(-c2cccn3c(CNC(=O)c4cccc5[nH]ccc45)nnc23)n1` gave IP6K1 inh 2.2 and KDM5B inhibitor inconclusive.
For COCC1CN(C)CC12CCN(Cc1cnn(C(C)C)c1)CC2 (configuration not stated) the results were IP6K1 inh -2.6 and KDM5B inhibitor inconclusive.
Screening COc1ccc(C(=O)N2CCC(c3noc(COc4ccc(C)cc4)n3)CC2)cn1 returned IP6K1 inh 9.2.
